D2 ag-1: human D2 receptor agonism in beta-arrestin assay | DiscoveRx PathHunter D2 beta-arrestin, luminescence, 90 min; 100% = 57 uM dopamine signal | AID 624465 | hit rate 0.084% among 360,000 | activation, % (test concentration not listed) | P14416; in the data active = activation above about 40%
Target sequence (P14416 whole entry, looked up): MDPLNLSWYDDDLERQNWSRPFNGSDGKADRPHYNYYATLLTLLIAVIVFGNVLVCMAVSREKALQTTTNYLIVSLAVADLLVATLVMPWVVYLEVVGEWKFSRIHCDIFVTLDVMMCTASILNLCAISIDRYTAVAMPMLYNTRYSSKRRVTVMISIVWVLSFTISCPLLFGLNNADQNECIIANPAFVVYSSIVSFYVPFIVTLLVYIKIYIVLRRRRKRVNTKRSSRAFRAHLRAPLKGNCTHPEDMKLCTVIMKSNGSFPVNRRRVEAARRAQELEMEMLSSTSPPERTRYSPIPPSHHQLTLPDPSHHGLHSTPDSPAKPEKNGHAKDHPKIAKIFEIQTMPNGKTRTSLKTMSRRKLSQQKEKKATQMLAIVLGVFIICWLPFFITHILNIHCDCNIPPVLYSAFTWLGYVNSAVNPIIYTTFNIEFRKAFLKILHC
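Agonist mode: compounds alone added to overnight-plated D2 PathHunter cells for 90 min at 37 C, with 57 uM final dopamine (EC100) defining full response. Beta-arrestin recruitment detected by chemiluminescent reagent, read after 1 h at ambient temperature.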
D2 PAM-1: positive allosteric modulators of human D2 dopamine receptor; HEK293 T-REx D2, calcium flux, EC20 dopamine potentiation; potentiation, % at 10 µM; hit rate 0.34% among 340,000; AID 485347;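 active = potentiation over 3 SD above the plate norm, cut at about 30% in these data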; also: 0% is about no effect
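Cells plated with tetracycline inducer and held overnight at 30 C; calcium dye loaded 30–90 min at room temperature; baseline taken, compound added and read 180 s; EC20 dopamine then added and read 180 s.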
D2 PAM-2: positive allosteric modulators of human D2 dopamine receptor; P14416; DiscoveRx D2 beta-arrestin cells, luminescence, 90 min; 100% = 57 uM dopamine signal; potentiation, % (concentration not given with the values); hit rate 0.23% among 360,000; AID 624464; in the data active = potentiation above about 50%
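D2 cells co-treated with compound plus 50 nM dopamine (EC20) for 90 min at 37 deg C to detect potentiation. Beta-arrestin recruitment was read as enzyme-fragment luminescence after 1 h at ambient temperature. Full response was set by 57 uM dopamine.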
D2 antagonist: antagonizes the human D2 dopamine receptor; P14416; HEK293 TREx D2 cells, calcium flux, dopamine EC80; inhibition, % at 10 µM; hit rate 2% among 340,000; in the data active = inhibition above about 30%; inactive = below that, where a call was filed; also: 0% is about no effect
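HEK293 T-REx D2 cells, tet-induced, calcium dye no-wash. Cpd pintool add, 180 s kinetic, then EC80 DA, 180 s kinetic. Ca flux read.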
D2 ag-2: activates the human D2 dopamine receptor. P14416. HEK293 T-REx D2 cells, calcium flux agonist mode. activation, % at 2 µM. hit rate 0.53% among 340,000. AID 485358;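 active = activation over 3 SD above normal in the single-dose calcium agonist read, cut at about 30% in these data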; also: 0% is about no effect
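HEK293 Trex D2 cells, tetracycline-induced, o/n 30 C 5% CO2; no-wash Ca dye, RT 30–90 min; 10-cycle baseline, 23 nl cpd added, kinetic Ca read 180 s; agonist hits = positive Ca response.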
* marks the source's active call; other numbers are inactive results. Most compounds without a hit are left out; they make up all but 2.4% or so of the library.

What do the screens show for `COc1ccccc1CNCC(O)Cn1c2ccccc2c2ccccc21` (stereo unspecified)?
D2 ag-1: 1; D2 PAM-1: 5; D2 PAM-2: -2; D2 antagonist: 42*; D2 ag-2: 3

What do the screens show for `CC1CCCC(C)N1C(=S)NCc1ccco1` (stereo unspecified)?
D2 ag-1: 1; D2 PAM-1: 12; D2 PAM-2: -6; D2 antagonist: 30*; D2 ag-2: 0

How did COc1cccc(/C=N/NC(=O)c2ccoc2C)c1O do in these assays?
D2 ag-1: -1; D2 PAM-1: 7; D2 PAM-2: -6; D2 antagonist: -4; D2 ag-2: 0

What do the screens show for `CC(C)OCCCn1c(SCc2ccccc2Cl)nc2c(sc3ccccc32)c1=O`?
D2 PAM-1: 13; D2 ag-2: -1

How did Cc1ccn2c(Nc3ccc(C(C)C)cc3)c(-c3cccs3)nc2c1 do in these assays?
D2 PAM-1: 0; D2 ag-2: -1

Results for Cc1cc(C)cc(C(=O)O/N=C(\N)c2ccc(Br)cc2)c1 ?
D2 ag-1: inconclusive; D2 PAM-1: 4; D2 PAM-2: 64*; D2 antagonist: 35*; D2 ag-2: 0

What do the screens show for `C(=N\Nc1nc(-c2ccccc2)cs1)/c1ccncc1`?
D2 ag-1: 4; D2 PAM-1: -5; D2 PAM-2: -5; D2 antagonist: -15; D2 ag-2: 1

Results for Cc1cccc(NC(=O)CN2C(=O)CCc3ccccc32)c1C ?
D2 PAM-1: 2; D2 ag-2: 0

What do the screens show for `COc1ccc(Nc2cc(C(=O)NCc3ccccc3)c3ccccc3n2)cc1OC`?
D2 ag-2: 0

What do the screens show for `CC1CCCCN1C(=O)NC12CC3CC(CC(C3)C1)C2` (stereo unspecified)?
D2 ag-1: 3; D2 PAM-1: -1; D2 PAM-2: 2; D2 antagonist: 34*; D2 ag-2: 0

Results for CCOC(=O)Nc1sc2c(c1C#N)CCCC2 ?
D2 ag-1: -2; D2 PAM-1: -6; D2 PAM-2: -2; D2 antagonist: 9; D2 ag-2: 0

How did Cc1ccc(CN(Cc2ccco2)C(=O)c2ccccc2Cl)o1 do in these assays?
D2 PAM-1: 3; D2 ag-2: -1

What do the screens show for `CCOc1ccccc1CNC(=O)c1cccc(NC(=O)c2nsc3ccccc23)c1`?
D2 PAM-1: 5; D2 ag-2: 0

How did O=C(c1cccs1)N1CCN=C1SCc1ccc(Cl)cc1 do in these assays?
D2 ag-1: -2; D2 PAM-1: -5; D2 PAM-2: -4; D2 antagonist: 27; D2 ag-2: 3

What do the screens show for `COc1cccc(NCc2ccc([N+](=O)[O-])s2)c1`?
D2 ag-1: 10; D2 PAM-1: 19; D2 PAM-2: 50*; D2 antagonist: -29; D2 ag-2: 0

Results for CCC(C(=O)N1CCN(c2ccccc2F)CC1)n1nc(C)c2sc3ccccc3c2c1=O (stereo unspecified) ?
D2 PAM-1: -20; D2 ag-2: 1

Results for CCS(=O)(=O)c1ccc2oc(Nc3ccc(OC)cc3)nc2c1 ?
D2 ag-1: -4; D2 PAM-1: -3; D2 PAM-2: 4; D2 antagonist: 34*; D2 ag-2: -1

How did CCN1CCN(C(=O)c2cccc(OC3CCN(S(=O)(=O)N(C)C)CC3)c2)CC1 do in these assays?
D2 ag-1: -6; D2 PAM-1: 36*; D2 PAM-2: -12; D2 antagonist: 2; D2 ag-2: 1

Results for COCCc1nn2c(=O)cc(COC(=O)C(c3ccccc3)c3ccccc3)nc2s1 ?
D2 PAM-1: 2

How did O=C(C1COc2ccccc2O1)N1CCc2ccccc21 (stereo unspecified) do in these assays?
D2 ag-1: 0; D2 PAM-1: 5; D2 PAM-2: 26; D2 antagonist: 35*; D2 ag-2: 0

Results for Cc1nn(Cc2ccc(Cl)cc2)c2sc(C(=O)O)cc12 ?
D2 ag-1: -5; D2 PAM-1: 0; D2 PAM-2: -7; D2 antagonist: 32*; D2 ag-2: 0

Results for CCN(CC)c1ccc(/C=C(/C#N)C(=O)NC(C)C)o1 ?
D2 ag-1: -4; D2 PAM-1: -7; D2 PAM-2: -9; D2 antagonist: 9; D2 ag-2: 9

What do the screens show for `Cc1ccc2c(CC(=O)N(Cc3ccc(Cl)cc3)Cc3ccco3)coc2c1`?
D2 PAM-1: 3; D2 ag-2: -1

How did CCC12CN3CC(C)(CN(C1)C3c1ccccc1C)C2=O (stereo unspecified) do in these assays?
D2 PAM-1: 0; D2 ag-2: 0

What do the screens show for `CS(=O)(=O)c1ccc(Cl)c(S(=O)(=O)NCc2ccccc2)c1`?
D2 ag-1: 1; D2 PAM-1: -4; D2 PAM-2: -11; D2 antagonist: 35*; D2 ag-2: 1

How did CCCCC(=O)Nc1ccc2oc(-c3cccnc3)nc2c1 do in these assays?
D2 ag-1: -3; D2 PAM-1: -7; D2 PAM-2: 13; D2 antagonist: 5; D2 ag-2: -1

How did CC(C)[C@@H](COc1ccccc1)N1CCN(Cc2ccccc2)CCC1=O do in these assays?
D2 ag-1: 3; D2 PAM-1: 1; D2 PAM-2: 6; D2 antagonist: -19; D2 ag-2: -2

Results for COc1ccccc1-c1cc(C(=O)N/N=C/c2cccs2)c2ccccc2n1 ?
D2 ag-1: -1; D2 PAM-1: -23; D2 PAM-2: -32; D2 antagonist: 72*; D2 ag-2: -1

What do the screens show for `COc1ccc(C)cc1NC(=O)C(NCC(O)c1ccccc1)c1ccccc1` (stereo unspecified)?
D2 ag-1: -3; D2 PAM-1: -14; D2 PAM-2: -7; D2 antagonist: 33*; D2 ag-2: 0

Results for Cc1ccc(/C=C/C(=O)Nc2nccs2)o1 ?
D2 ag-1: 8; D2 PAM-1: 1; D2 PAM-2: 53*; D2 antagonist: 11; D2 ag-2: 0

What do the screens show for `CCCc1nnc(SCC(=O)N2CCCCC2C)n1CC1CCCO1` (stereo unspecified)?
D2 ag-1: -3; D2 PAM-1: 37*; D2 PAM-2: -7

How did CN1CCN(S(=O)(=O)c2ccc(C(=O)Nc3ccccc3)cc2)CC1 do in these assays?
D2 ag-1: -1; D2 PAM-1: 11; D2 PAM-2: -9; D2 antagonist: 11; D2 ag-2: -1

What do the screens show for `CCN(CC(=O)Nc1cc(Cl)ccc1C)C(=O)Cc1sc(C)nc1-c1ccc(F)cc1`?
D2 ag-1: -5; D2 PAM-1: -42; D2 PAM-2: -2; D2 antagonist: 75*; D2 ag-2: 0
